Assay results published in PubChem BioAssay (NCI).
Values joined by “and” are separate entries in the source; they are usually repeats but may differ in a detail not shown here. Identical values can stand only once. About 83,000 compounds went through this panel and 20% of them were active in at least one assay; those are over-represented in the sample as a whole.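 Interpretation: 100, growth as untreated; towards 0, rising growth inhibition; 0, no net growth; 0 to -100, cell death. Compounds scoring below 10 were considered active.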 Active and inactive are the calls of the source.

Assays:
Test in all cases: NCI-60 one-dose screen, 48 h (100 = growth as untreated, 0 = no growth, -100 = all killed)
HCT-15 colon = test system: HCT-15 colon
HT29 colon = test system: HT29 colon
SNB-75 CNS = test system: SNB-75 CNS
SNB-19 CNS = test system: SNB-19 CNS
U251 CNS = test system: U251 CNS
PC-3 prostate = test system: PC-3 prostate
SK-MEL-5 melanoma = test system: SK-MEL-5 melanoma
UACC-62 melanoma = test system: UACC-62 melanoma
LOX IMVI melanoma = test system: LOX IMVI melanoma
SK-MEL-28 melanoma = test system: SK-MEL-28 melanoma

Measured: growth

CC[C@]12CN3CCc4c([nH]c5ccccc45)[C@@](C(=O)OC)(c4cc5c(cc4OC)N(C)[C@H]4[C@@](O)(C(=O)OC)[C@H](OC(C)=O)[C@]6(CC)C=CCN7CC[C@]54[C@@H]76)CC(C3)[C@H]1O2 (stereo partly specified)
active: HT29 colon; 10 µM unless noted 2.74% | SNB-75 CNS; 10 µM unless noted -2.51% | SK-MEL-5 melanoma; 10 µM unless noted -26.4%
94.4% (inactive) and -98.3% (active): UACC-62 melanoma; 100 µM
inactive: HCT-15 colon; 10 µM unless noted 29% | SNB-19 CNS; 10 µM unless noted 26.9% | U251 CNS; 10 µM unless noted 16% | PC-3 prostate; 10 µM unless noted 15.5% | UACC-62 melanoma; 10 µM 26.6% | LOX IMVI melanoma; 10 µM unless noted 19.5% | SK-MEL-28 melanoma; 10 µM unless noted 60.2%

Cc1ccc(/C=C(\C#N)c2cc3ccccc3[nH]2)cc1
inactive: HCT-15 colon; 10 µM unless noted 27.1% | HT29 colon; 10 µM unless noted 13% | SNB-75 CNS; 10 µM unless noted 54.1% | SNB-19 CNS; 10 µM unless noted 55.4% | U251 CNS; 10 µM unless noted 38% | PC-3 prostate; 10 µM unless noted 71.1% | SK-MEL-5 melanoma; 10 µM unless noted 52% | UACC-62 melanoma; 10 µM unless noted 22.7% | LOX IMVI melanoma; 10 µM unless noted 43.4% | SK-MEL-28 melanoma; 10 µM unless noted 72.1%

COc1ccccc1/C=C/C(=O)/C=C/c1ccccc1OC
inactive: SNB-75 CNS; 10 µM unless noted 45.2% and 12.6% | SNB-19 CNS; 10 µM unless noted 33.5% and 38.5%
active: HCT-15 colon; 10 µM unless noted -2.72% and -27.6% | HT29 colon; 10 µM unless noted -42.7% and -16.4% | U251 CNS; 10 µM unless noted -81% and -40.1% | SK-MEL-5 melanoma; 10 µM unless noted -89.4% and -77% | UACC-62 melanoma; 10 µM unless noted -61.6% and -64.3% | LOX IMVI melanoma; 10 µM unless noted -60.1% and -53.8% | SK-MEL-28 melanoma; 10 µM unless noted -58.9% and -57.8%
0.508% (active) and 17% (inactive): PC-3 prostate; 10 µM unless noted

CC(C)(C)c1cc(NC(=O)Nc2ccc(-c3cn4c(n3)sc3cc(OCCN5CCOCC5)ccc34)cc2)no1
inactive: HCT-15 colon; 10 µM unless noted 23.8% and 51.5% | SNB-19 CNS; 10 µM unless noted 37.4% and 11.4% | PC-3 prostate; 10 µM unless noted 22.8% and 15.2% | SK-MEL-28 melanoma; 10 µM unless noted 42.9% and 33.8%
active: HT29 colon; 10 µM unless noted -41.7% and -1.96% | U251 CNS; 10 µM unless noted -3.4% and 0.378% | UACC-62 melanoma; 10 µM unless noted -53.4% and 5.34%
0.319% (active) and 23.4% (inactive): LOX IMVI melanoma; 10 µM unless noted
45.4% (inactive) and -7.53% (active): SNB-75 CNS; 10 µM unless noted
13.5% (inactive) and 9.61% (active): SK-MEL-5 melanoma; 10 µM unless noted

CC(=O)/C=C/c1ccc(N(CCO)Cc2ccc(C(C)(C)C)cc2)cc1
inactive: HCT-15 colon; 10 µM 62.5% | HT29 colon; 10 µM 59.4% | SNB-75 CNS; 10 µM 76.3% | SNB-19 CNS; 10 µM 102% | U251 CNS; 10 µM 75.9% | PC-3 prostate; 10 µM 66% | SK-MEL-5 melanoma; 10 µM 70% | UACC-62 melanoma; 10 µM 76.5% | LOX IMVI melanoma; 10 µM 62.4% | SK-MEL-28 melanoma; 10 µM 89.1%
active: HCT-15 colon; 100 µM -83% | HT29 colon; 100 µM -81.5% | SNB-75 CNS; 100 µM -92.3% | SNB-19 CNS; 100 µM -89.9% | U251 CNS; 100 µM -100% | PC-3 prostate; 100 µM -90.3% | SK-MEL-5 melanoma; 100 µM -99.5% | UACC-62 melanoma; 100 µM -86.3% | LOX IMVI melanoma; 100 µM -100% | SK-MEL-28 melanoma; 100 µM -90.7%

CC(=O)/C=C/c1ccc(OCc2ccc(Cl)cc2)cc1
active: SK-MEL-5 melanoma; 100 µM -37%
inactive: HCT-15 colon; 10 µM 96.7% | HCT-15 colon; 100 µM 42% | HT29 colon; 10 µM 94.3% | HT29 colon; 100 µM 36.2% | SNB-75 CNS; 10 µM 91% | SNB-75 CNS; 100 µM 35.6% | SNB-19 CNS; 10 µM 105% | SNB-19 CNS; 100 µM 51.7% | U251 CNS; 10 µM 88.3% | U251 CNS; 100 µM 33.9% | PC-3 prostate; 10 µM 90% | PC-3 prostate; 100 µM 36.1% | SK-MEL-5 melanoma; 10 µM 97.7% | UACC-62 melanoma; 10 µM 95.5% | UACC-62 melanoma; 100 µM 24.6% | LOX IMVI melanoma; 10 µM 86.7% | LOX IMVI melanoma; 100 µM 32.2% | SK-MEL-28 melanoma; 10 µM 112% | SK-MEL-28 melanoma; 100 µM 26.1%

O=C(/C=C/c1cccc(Oc2ccc(Cl)cc2)c1)c1ccccc1
inactive: HCT-15 colon; 10 µM 80.8% | HT29 colon; 10 µM 84.2% | SNB-75 CNS; 10 µM 82.8% | SNB-19 CNS; 10 µM 90.5% | U251 CNS; 10 µM 76% | PC-3 prostate; 10 µM 84.5% | SK-MEL-5 melanoma; 10 µM 105% | UACC-62 melanoma; 10 µM 100% | LOX IMVI melanoma; 10 µM 38.2% | SK-MEL-28 melanoma; 10 µM 101%
active: HCT-15 colon; 100 µM -72.6% | HT29 colon; 100 µM -67% | SNB-75 CNS; 100 µM -94.8% | SNB-19 CNS; 100 µM -77.3% | U251 CNS; 100 µM -100% | PC-3 prostate; 100 µM -72.3% | SK-MEL-5 melanoma; 100 µM -97.3% | UACC-62 melanoma; 100 µM -71.9% | LOX IMVI melanoma; 100 µM -99.3% | SK-MEL-28 melanoma; 100 µM -82.2%

O=C1c2cccc3cccc(c23)C(=O)N1N1C(=O)c2cccc3c(N4CCNCC4)ccc(c23)C1=O
inactive: HCT-15 colon; 10 µM unless noted 50.6% | HT29 colon; 10 µM unless noted 87.3% | SNB-75 CNS; 10 µM unless noted 92.2% | SNB-19 CNS; 10 µM unless noted 88.5% | U251 CNS; 10 µM unless noted 86.3% | PC-3 prostate; 10 µM unless noted 85.1% | SK-MEL-5 melanoma; 10 µM unless noted 92.8% | UACC-62 melanoma; 10 µM unless noted 95.7% | LOX IMVI melanoma; 10 µM unless noted 86.5% | SK-MEL-28 melanoma; 10 µM unless noted 109%
